HT1080-NT tox: kills 2HG-producing HT-1080-NT fibrosarcoma cells; HT-1080-NT fibrosarcoma viability, CellTiter-Glo ATP luminescence, 48 h; Potency, µM (titrated, usually from 46.1 µM), for inactives: at the top dose activity, negative = less viability, hits mostly cytotoxic; hit rate 1.6% among 360,000; AID 686970;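 further: NT is the 2HG producing partner of a matched IDH1 knockdown line; 0% = DMSO-treated cells and -100% = media-only wells without cells; nearly all actives have a fitted effect of over 55% in size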
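Compounds were tested in concentration-response format on HT-1080-NT cells for 48 hours at 37 degrees C. Cell viability came from CellTiter-Glo luminescence; curves were classified by r2, response magnitude and activity.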
TGFb inhibitor: TGF-b pathway inhibition; HepG2 CAGA-GFP TGF-b/SMAD3 reporter, GFP fluorescence, 18 h; TGF-beta stimulated, 500 pg/mL final; Potency, µM (titrated, usually from 46.1 µM), inactives show at the highest dose activity, negative = inhibition, hits mostly inhibitors; hit rate 1.2% among 410,000; further: on the % scale 0 is the no-effect control and ±100 the full control effect; nearly all actives have a fitted effect of over 65% in size
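First, reporter cells (HEPG2 CAGA-GFP) rested 2 h at 37 degrees C. Next, compounds were pinned in and TGF-beta added to 500 pg/mL final. After 18 h, GFP was imaged per cell and summed per well.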
ATXN viability: viability counter-screen for ATXN expression inhibitors; S2 cells (HEK-293 line with an ATXN2-luciferase reporter) viability, CellTiter-Fluor protease fluorescence, 24 h; Potency, µM (doses to about 56.7 µM), most hits filed as cytotoxic; hit rate 0.49% among 400,000; AID 651635; further: nearly all actives have a fitted effect of over 40% in size
HepG2 viability: counter-screen for TGF-b inhibitors: cytotoxicity in HepG2 cells | Potency, µM (top dose mostly 46.1 µM), inactives show at the highest dose activity change, negative = cytotoxicity, actives largely listed as cytotoxic | HepG2 CAGA-GFP viability, ATP luminescence, 18 h | hit rate 0.76% among 410,000
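CellTiter-Glo luminescence gave cytotoxicity after 18 hours at 37 degrees C. The cells were HepG2 CAGA-GFP in 1% FBS DMEM, stimulated with 500 pg/mL TGF-beta after compound addition. %Activity was normalised to no-cell wells (complete cell-killing) and DMSO (no toxicity), and curves were fitted and classified.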
ATXN2 expr inh: reduces ATXN2 reporter expression in HEK-293 cells. HEK-293 ATXN2-luciferase reporter, luminescence, 24 h. Potency, µM (top dose mostly 57 µM), without a hit: at the highest dose activity change, negative = inhibition, most hits filed as inhibitors. hit rate 0.72% among 360,000; further: on the % scale 0 is the no-effect control and ±100 the full control effect; nearly all actives have a fitted effect of over 55% in size
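qHTS (up to 57 uM final) was run with 24 h compound exposure of reporter cells at 37 °C. Each well was multiplexed: SteadyGlo luminescence measured ATXN2-luciferase expression after a fluorogenic Gly-Phe-AFC viability readout (25 uM final).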
HT1080 IDH1KD tx: HT-1080 IDH1 knockdown cell toxicity (counter line) | HT-1080 IDH1 knockdown viability, ATP luminescence, 48 h | Potency, µM (series often up to 46.1 µM), for inactives: top-dose activity, negative = toxicity, actives largely listed as cytotoxic | hit rate 2% among 360,000 | AID 686971;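 further: 0% = DMSO wells and -100% = cell-free medium wells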
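Luminescent ATP read-out (CellTiter-Glo, 10 min at room temperature) after 48 h compound exposure at 37 °C gave viability of IDH1-knockdown HT-1080 cells. Activity was normalised to DMSO and cell-free wells, then fitted as concentration-response curves.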
An asterisk follows results filed as active; i = inactive; ? = inconclusive; . = no result shown; [ ] = dose if it differs, or a comment. Rows were chosen to be rich in hits. Some 3.8% of all compounds tested hit in one or more screens of this group. The call rests on the fitted dose curve; in most records, active means well fitted curve in the direction sought with a large enough effect; inconclusive means small, poorly fitted or top-dose-only effect, or another doubt; inactive means no such curve, though single readings can be large; an effect the other way counts as inactive or inconclusive. Potency means the concentration at half of the fitted maximal effect.

SMILES | HT1080-NT tox | TGFb inhibitor | ATXN viability | HepG2 viability | ATXN2 expr inh | HT1080 IDH1KD tx
COc1ccc(C)cc1NC(=O)CNC(c1ccccc1)c1ccc(C)cc1 (stereo not given) | ? | ? | i | -11% | 0% | 5.2µM*
CCOc1ccccc1-c1noc(CCCC(=O)Nc2cccc(C(F)(F)F)c2)n1 | . | ? | ? | -35% | 0% | .
COc1cccc(/C=N/NC(=O)c2cc3c(OC)cccc3[nH]2)c1OC | 4% | ? | i | -44% | 9% | 15%
O=C(CN(Cc1ccc(Br)cc1)S(=O)(=O)c1ccccc1)NCc1cccnc1 | -8% | -1% | i | -7% | -9% | -7%
Cc1ccc(S(=O)(=O)N2CCN(c3nc(-c4ccncc4)nc4ccccc34)CC2)cc1 | -11% | . | . | . | . | -28%
CCCn1c(/C=N/Nc2nc3ccccc3[nH]2)nc2ccccc21 | ? | ? | . | -19% | ? | ?
O=C(Nc1ccc(OC(F)(F)F)cc1)c1[nH]ncc1[N+](=O)[O-] | -22% | 11µM* | i | -37% | -4% | -12%
COc1ccccc1CNCC(O)(c1ccc(Cl)cc1)c1ccc(Cl)cc1 | 13µM* | ? | i | -103% | ? | 11µM*
COc1ccc(C(=O)C[n+]2cccc3cc(Cl)ccc32)cc1 | . | -4% | . | -28% | . | .
Cc1ccc(C)c(N2CCN(S(=O)(=O)c3ccc4[nH]c5c(c4c3)CCCCC5)CC2)c1 | . | -3% | i | -14% | -15% | .
O=C1c2ccccc2NC(c2ccc(-c3ccc(F)cc3)o2)N1O (stereo not given) | . | -22% | ? | -24% | ? | .
CCCN1CCC(=NNc2ccc(S(=O)(=O)N(CC)CC)cc2[N+](=O)[O-])CC1 | 8.2µM* | ? | i | -8% | -20% | 5.8µM*
O=S(=O)(NCc1ccc(F)cc1)c1ccc2[nH]c3c(c2c1)CCCC3 | . | 18µM* | ? | -103% | 0% | .
COc1ccc(C)cc1NC(=O)CSc1ncc2c(n1)-c1ccc(Cl)cc1N(Cc1ccccc1)S2(=O)=O | . | -24% | i | -5% | -11% | .
O=[N+]([O-])c1ccc(N=Nc2ncc[nH]2)cc1 | 18µM* | -11% | 1.3µM* | -14% | . | 6.5µM*
C[C@H]1CN([C@@H](C)CO)C(=O)Cc2cc(NC(=O)CCC(F)(F)F)ccc2O[C@H]1CN(C)Cc1ccc(C(F)(F)F)cc1 | ? | ? | . | -21% | ? | ?
CCC(=O)N1CCN(c2ccccc2NC(=O)c2ccc([N+](=O)[O-])o2)CC1 | ? | 16µM* | i | -150% | -32% | -27%
CCOC(=O)C1CCN(C(=O)C2CCN(c3nnc(C)c4c(C)n(-c5ccccc5)nc34)CC2)CC1 | . | -28% | . | -21% | . | .
O=C1c2ccccc2NC(c2ccc(-c3ccc(Br)cc3)o2)N1O (stereo not given) | 7.9µM* | ? | ? | -29% | ? | 11µM*
Cc1cc(O)cc(O)c1/C=N/NC(=O)c1ccc2c(c1)OCCO2 | ? | -1% | i | -18% | . | 13µM*
Cc1ccc(CN2C[C@H](Sc3ccccn3)C[C@H]2C(=O)Nc2ccc3sc(C)nc3c2)s1 | . | . | i | . | . | .
O=C1N/C(=N\N=C\c2ccccn2)SC1Cc1cccc(SC(F)F)c1 (stereo not given) | -6% | ? | ? | -16% | 18µM* | ?
O=C(NC(=S)Nc1ccc(S(=O)(=O)Nc2nccs2)cc1)c1ccccc1 | 2% | -9% | i | 16µM* | -19% | 1%
C=CCn1c2ccccc2c2nnc(SCCCn3c(=O)[nH]c4ccccc43)nc21 | ? | -27% | . | -29% | ? | 16µM*
N#Cc1c(N)nc2c(c1-c1ccc3c(c1)OCO3)CCc1ccccc1-2 | ? | -23% | i | -13% | 22% | 16µM*
SMILES | HT1080-NT tox | TGFb inhibitor | ATXN viability | HepG2 viability | ATXN2 expr inh | HT1080 IDH1KD tx
CCCCCCOc1ccc(OC(=O)c2ccncc2)cc1 | ? | 17% | i | 0% | -24% | 16µM*
O=C(Nc1nc2ccccc2n1Cc1ccc(Cl)cc1)c1ccco1 | -12% | ? | i | -21% | -24% | -13%
CSc1ccccc1C(=O)NCC1Cc2cccc(-c3ncccc3C)c2O1 (stereo not given) | . | . | i | . | . | .
COc1cccc(CNC(=O)c2c(OC)cc(=O)n3c2CCN(C(=O)C2CC24CCCCC4)CC3)c1 (stereo not given) | . | . | i | . | . | .
OCC1OC(n2cnc3c(=S)nc[nH]c32)CC1O (stereo not given) | -18% | -4% | i | -9% | 0% | ?
NS(=O)(=O)c1ccc(N=Nc2c(=O)[nH]n3c(=O)c4c([nH]c23)CCCC4)cc1 | 11% | 9% | 9.5µM* | 7% | -17% | -1%
O=C(NNc1ccnc2cc(Cl)ccc12)C1CCCCC1 | 3.7µM* | -26% | i | 16% | ? | ?
CCN1CCN(Cc2ccc(NC(=O)c3ccc(C)c(NC(=O)c4ccnnc4)c3)cc2C(F)(F)F)CC1 | 6% | -22% | i | 10% | 4% | 4%
CSCC[C@H](NC(=O)OC(C)(C)C)C(=O)N/N=C/c1cccc2cccnc12 | -11% | -6% | i | -53% | 28µM* | ?
CCOc1cc(CNCCO)cc(Br)c1OCc1ccccc1Cl | ? | ? | i | -106% | -35% | 23µM*
CN(C)c1ccc(/C=C/c2c([N+](=O)[O-])c(=O)n(C)c(=O)n2C)cc1 | -3% | 0% | i | -21% | -13% | -1%
CC(C)(C)c1ccc(C(=O)NCCOc2ccccc2)cc1 | 1% | -2% | i | -4% | ? | -3%
CN1C(=S)N(c2cccnc2)C(=O)/C1=C\c1ccc(C(C)(C)C)cc1 | ? | 22µM* | ? | -58% | 5% | ?
Cc1cccnc1NC(=S)NC(=O)c1cncc(Br)c1 | 7.9µM* | -24% | i | -2% | 46% | 10µM*
N#CC1=C(N)N(c2ccccc2)C2=C(C(=O)CCC2)C1c1ccsc1 (stereo not given) | 11µM* | -2% | i | -28% | 13% | ?
CCOc1ccc(NC(=O)CCCn2c(C)c3cnn(-c4ccccc4)c(=O)c3c2C)cc1 | . | -8% | i | 6% | -4% | .
COc1cc2c(cc1NC(=O)Nc1cccc(C)c1)oc1ccccc12 | 1% | 0% | i | -22% | -4% | -7%
CCC1OC(=O)C[C@@H](O)[C@H](C)[C@@H](O[C@@H]2O[C@H](C)C[C@H](N(C)C)[C@H]2O)[C@@H](CC=O)C[C@@H](C)C(=O)/C=C/[C@]2(C)OC2C1C (stereo not given in full) | . | . | 16µM* | . | . | .
Cc1cc(NC(=O)c2cccn2-c2nnc(N3CCCCC3)s2)ccc1Br | . | 8.9µM* | . | -52% | . | .
O/N=C(/CI)c1ccc2ccccc2c1 | . | 1% | . | 0% | . | .
COc1cccc(Cn2c(=O)n(-c3ccc(C)c(F)c3)c(=O)c3sc4ccccc4c32)c1 | . | 0% | ? | -6% | 3% | .

Bioassay records from PubChem.
